# The list is not random: actives were taken first. Their share in the collection is about 2.6%.
# Bim-Mcl-1 – human Bim-Mcl-1 interaction inhibition; Q07820; Bead-based flow cytometry, Bim peptide-Mcl-1 binding; inhibition, % at 10 µM; 190,000 compounds, 0.1% hits; in the data active = inhibition above about 40%;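 also: 0% = no compound tracer wells and 100% = peptide blocker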
# Mcl1-Bid inh – Mcl-1/Bid interaction inhibition. 220,000 compounds, 0.97% hits. inhibition, % at 21.7 µM. TR-FRET Mcl-1/Bid-Dy647 peptide binding, 1536-well. Q07820;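 active = compounds that cut the binding signal by more than half at the single screening dose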;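 also: His-tagged Mcl-1 with europium anti-His antibody binding Bid BH3 peptide; 0% = Mcl-1 plus peptide wells and 100% = peptide-only wells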
# Mcl1 Noxa PPI – disrupts binding of human Mcl-1 to Noxa peptide | TR-FRET Mcl-1/Noxa peptide binding, 2 h | AID 1022 | inhibition, % at 21.7 µM | Q07820 | 220,000 compounds, 1.5% hits;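 active = compounds that cut the protein-peptide binding signal by more than 50% relative to plate controls in a single-dose test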;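 also: His-tagged Mcl-1 with rhodamine Noxa BH3 peptide and terbium anti-His antibody; 0% = Mcl-1 plus Noxa peptide wells and 100% = peptide-only wells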
# 14-3-3 Bad inh – disrupts binding of bovine 14-3-3 zeta to phospho-Bad peptide | inhibition, % at 21.7 µM | P63103 | 220,000 compounds, 0.71% hits | TR-FRET 14-3-3zeta/Dy647-pBad peptide displacement, 1 h | AID 781;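 active = inhibition above about 70%, limit read from the data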;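 also: 0% = full 14-3-3 plus peptide FRET controls and 100% = background without 14-3-3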
# MCL1 BIM primary – disrupts human MCL1 binding to BIM-BH3 peptide; Q07820; GST-MCL1 / FITC-Bim-BH3 fluorescence polarization; inhibition, % at 10.9 µM; 320,000 compounds, 0.68% hits; AID 2057;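 active = inhibition above the mean inhibition of all tested compounds plus 3 SD, set per campaign, cut at about 40% in these data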;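 also: 0% = DMSO wells and 100% = unlabeled Bim-BH3 peptide control; higher means more loss of mP so more displacement of Bim peptide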
# eIF4E 4G PPI – inhibitors of eIF4E and eIF4G interaction in translation initiation | P63073+Q04637 | TR-FRET eIF4E-eIF4GI(517-606) binding, 2 h | inhibition, % at 21.7 µM | 220,000 compounds, 0.37% hits | AID 782;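 active = inhibition above about 30%, limit read from the data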;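 also: 0% = full FRET control wells and 100% = background wells lacking eIF4GI fragment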
# Target sequence (P63073 whole entry, looked up, the tested form may be a part): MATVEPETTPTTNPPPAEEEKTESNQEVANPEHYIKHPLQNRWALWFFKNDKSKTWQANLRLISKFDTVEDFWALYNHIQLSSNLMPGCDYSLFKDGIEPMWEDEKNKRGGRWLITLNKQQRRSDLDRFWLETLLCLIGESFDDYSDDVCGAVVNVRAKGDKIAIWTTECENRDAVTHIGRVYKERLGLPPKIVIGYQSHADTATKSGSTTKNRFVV
# Target sequence (Q04637 whole entry, looked up, the tested form may be a part): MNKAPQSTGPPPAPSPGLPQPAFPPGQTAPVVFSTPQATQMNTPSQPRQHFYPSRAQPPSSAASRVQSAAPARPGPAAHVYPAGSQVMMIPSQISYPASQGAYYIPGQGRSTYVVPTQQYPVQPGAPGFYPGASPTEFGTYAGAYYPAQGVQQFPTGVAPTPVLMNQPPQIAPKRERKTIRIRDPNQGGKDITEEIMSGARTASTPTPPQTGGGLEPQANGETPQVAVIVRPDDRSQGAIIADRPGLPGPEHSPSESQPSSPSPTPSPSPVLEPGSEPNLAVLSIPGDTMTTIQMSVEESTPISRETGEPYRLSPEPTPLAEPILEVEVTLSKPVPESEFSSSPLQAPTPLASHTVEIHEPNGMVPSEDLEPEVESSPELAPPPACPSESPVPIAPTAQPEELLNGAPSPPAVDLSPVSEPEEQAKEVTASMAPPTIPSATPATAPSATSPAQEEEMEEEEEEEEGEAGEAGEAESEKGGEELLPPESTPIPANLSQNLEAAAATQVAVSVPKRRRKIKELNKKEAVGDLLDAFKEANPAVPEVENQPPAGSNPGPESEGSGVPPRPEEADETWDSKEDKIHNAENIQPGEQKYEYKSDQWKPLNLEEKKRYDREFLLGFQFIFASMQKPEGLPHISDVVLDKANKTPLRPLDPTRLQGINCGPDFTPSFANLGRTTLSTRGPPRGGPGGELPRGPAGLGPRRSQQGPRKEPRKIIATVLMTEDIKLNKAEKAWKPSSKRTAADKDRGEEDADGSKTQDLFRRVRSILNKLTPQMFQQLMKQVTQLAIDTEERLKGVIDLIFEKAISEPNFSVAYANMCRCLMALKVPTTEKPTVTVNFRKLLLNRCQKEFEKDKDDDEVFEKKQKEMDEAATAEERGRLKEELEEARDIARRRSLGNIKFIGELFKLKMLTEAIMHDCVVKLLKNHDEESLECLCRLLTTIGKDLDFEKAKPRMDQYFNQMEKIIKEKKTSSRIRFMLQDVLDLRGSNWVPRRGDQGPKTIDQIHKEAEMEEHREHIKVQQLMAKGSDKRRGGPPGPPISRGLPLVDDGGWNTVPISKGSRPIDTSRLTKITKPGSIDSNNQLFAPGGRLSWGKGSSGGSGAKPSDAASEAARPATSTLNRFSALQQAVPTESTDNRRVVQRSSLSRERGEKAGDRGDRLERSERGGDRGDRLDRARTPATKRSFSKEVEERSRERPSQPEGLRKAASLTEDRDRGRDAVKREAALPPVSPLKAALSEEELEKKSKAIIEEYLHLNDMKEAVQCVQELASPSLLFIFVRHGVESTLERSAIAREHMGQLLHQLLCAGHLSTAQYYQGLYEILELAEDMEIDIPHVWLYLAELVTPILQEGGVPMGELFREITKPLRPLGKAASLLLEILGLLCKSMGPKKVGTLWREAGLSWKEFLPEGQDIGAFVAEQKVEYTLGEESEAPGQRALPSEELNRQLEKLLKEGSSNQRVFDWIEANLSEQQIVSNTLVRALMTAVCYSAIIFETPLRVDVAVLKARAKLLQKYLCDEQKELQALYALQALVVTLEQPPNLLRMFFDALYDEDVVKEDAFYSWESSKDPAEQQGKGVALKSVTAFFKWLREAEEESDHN
# Starred values were filed as active, the others as inactive; · = not tested or not shown; [ ] = remark or other dose.
SMILES,Bim-Mcl-1,Mcl1-Bid inh,Mcl1 Noxa PPI,14-3-3 Bad inh,MCL1 BIM primary,eIF4E 4G PPI
CC1=NNC(=O)C1C(c1ccccc1)C1C(=O)NN=C1C (configuration not stated),-23,-35,-1,-11,-6,0
Cn1cnnc1Sc1ccc(C(=O)OCC(=O)Nc2ccccc2)cc1[N+](=O)[O-],-2,-6,38,-4,2,-14
COc1ccc(C(=O)OCC(=O)Nc2sccc2C(N)=O)cc1[N+](=O)[O-],·,·,·,·,6,·
CCC1c2ccc(C)n2CCN1C(=O)Nc1ccc(F)cc1 (configuration not stated),-5,-13,4,-7,42*,-1
CCN(CC)c1ccc(NC(=O)CNCc2ccccc2Cl)c(C)c1,·,·,·,·,3,·
COCCN1C=C2C(=O)C(C)(OC(=O)CCC(=O)OC)C(=O)C(Br)=C2C=C1c1ccc(OC)cc1 (configuration not stated),·,·,·,·,44*,·
Cc1noc(C)c1COc1ccccc1C(=O)N(C)CC(=O)Nc1ccc(F)c(F)c1F,·,·,·,·,2,·
CCC(CC)C(=O)Oc1c(Sc2ccccc2[N+](=O)[O-])c(C)nn1C(C)(C)C,-3,91*,-7,1,7,-1
CC(C)c1ccc(C(N)=S)cc1,0,-31,68*,-6,8,-4
Cc1ccc(-c2cc(-c3ccccc3)c(C#N)c(N)n2)o1,-4,19,65*,18,26,27
CCOC(=O)N1CC=C2C(C#N)=C(N)C(C#N)(C#N)[C@H](c3ccc(OC(C)C)c(OCC)c3)[C@H]2C1,-1,-50,9,2,-7,-12
O=C(CSc1nc2ccccc2[nH]1)Nc1ccccc1N1CCOCC1,0,8,10,10,-2,-8
O=C(Nc1ccc2c(c1)nc1n2CCSC1)c1ccco1,-1,5,60*,-3,18,-17
Cc1cc(C)c2nc(NNC(=O)c3ccc(S(=O)(=O)N4CCc5ccccc5C4)cc3)sc2c1,-1,-41,-46,-2,4,-2
Nc1c(C(=O)Nc2nc3ccccc3s2)sc2nc(-c3cccs3)ccc12,4,92*,97*,96*[fluorescence artefact?],-2,13
CN(C)C(=O)CSc1nnc([C@H](Cc2ccccc2)NC(=O)OC(C)(C)C)o1,·,-12,-4,1,7,4
COc1cc(C)c(CNc2ccc(OC)c(OC)c2)cc1C,0,-11,30,80*,31,13
COc1ccc(OCc2nn[nH]n2)cc1,·,·,·,·,-18,·
O=C(O)CCc1ccc(-c2ccc(Br)cc2)n1Cc1ccco1,0,-37,52*,-14,7,-1
N#CC1=C(S)N(c2ccccc2)C(c2ccc(-c3ccc(Cl)c(Cl)c3)o2)NC1=O (configuration not stated),·,-10,36,-10,-17,-7
Cc1ccc(-c2nc(-c3cccnc3)sc2CC(=O)O)cc1,·,11,9,-1,0,-6
COc1ccccc1C1C=C(c2ccc(Cl)cc2)Nc2nc(N3C(=O)CCC3=O)nn21 (configuration not stated),-5,-23,8,0,19,-1
Fc1ccc(C(CCNCc2ccccn2)c2ccc(Cl)cc2)cc1 (configuration not stated),·,·,·,·,7,·
CN(C)CCN(C(=O)c1cccc(Cl)c1)c1nc2c(Cl)cccc2s1,-2,-18,-5,6,5,3
CC(C)c1ccc(OCc2ccc(C(=O)O)o2)cc1,·,-3,69*,3,-4,-5
SMILES,Bim-Mcl-1,Mcl1-Bid inh,Mcl1 Noxa PPI,14-3-3 Bad inh,MCL1 BIM primary,eIF4E 4G PPI
C[C@@H](O)C1NC(=O)[C@H](CCCCN)NC(=O)c2cc([N+](=O)[O-])cc(I)c2NCCC[C@@H](C(N)=O)NC1=O (some centres not stated),4,2,6,3,-6,34*
COc1ccc(/C=N/NC(=O)c2cccc([N+](=O)[O-])c2)cc1O,0,-31,27,0,3,2
O=C(Nc1ccc([N+](=O)[O-])cc1)Nc1nc(-c2ccc(Cl)s2)cs1,-4,29,82*,22,0,1
CCc1ccc(NS(=O)(=O)c2ccc3[nH]cc(C(=O)NCC4CCCO4)c(=O)c3c2)cc1 (configuration not stated),-4,54*,16,43,4,3
COC(=O)C(C(=O)OC)c1ccccc1[N+](=O)[O-],-4,-13,-4,-2,4,-8
COc1ccc(CCNC(=O)c2ccc(NS(=O)(=O)c3ccc4[nH]c(=O)[nH]c4c3)cc2)cc1,·,·,·,·,-4,·
c1ccc(-c2nc(-c3ccco3)n3ccccc23)cc1,4,-1,25,7,45*,-1
COc1cc(OC)c([N+](=O)[O-])cc1/C=N/NC(=O)c1ccncc1,7,-5,71*,-11,14,1
O=C(CSc1ccccc1)N(c1ccc(Br)cc1)c1nccs1,-4,-30,-16,-7,14,15
CCOC(=O)/C=C(\C)Sc1cc(O)c2ccccc2c1O,·,-10,88*,0,·,5
CC(C)(C)c1ccc(CCC2OCC(C[N+]3(C)CCOCC3)O2)cc1 (configuration not stated),·,-28,9,-1,-26,91*
COc1ccc(NC(=O)COc2ncnc3ccccc23)cc1S(=O)(=O)N1CCOCC1,41*,-18,-11,-3,0,3
COc1cc(/C=N/n2c(-c3n[nH]c4c3CCC4)n[nH]c2=S)ccc1O,·,-115,2,-5,-15,1
Nn1c(SCc2cccc(Br)c2)nnc1-c1cccnc1,·,-15,-1,-9,-2,-4
Cc1c([N+](=O)[O-])c(C(=O)Nc2ccc3c(c2)OCCO3)nn1C,0,73*,0,40,7,-3
CCN(CC)c1ccc(NC(=O)Nc2cccc(C(C)=O)c2)cc1,0,-76,86*,-7,6,5
c1cc2c3c(cccc3c1)NC1(CCC3(CC1)Nc1cccc4cccc(c14)N3)N2,·,-55,12,-8,11,11
CN(C)c1ccc(/C=C/c2ccc3c4ccccc4ccc3[n+]2-c2ccccc2)cc1,0,-61,84*,-13,·,75*
COc1ccccc1NC(=O)c1ccccc1NC(=O)c1cccs1,·,·,·,·,4,·
O=C(/C=C/c1cccnc1)c1ccc(O)cc1,·,-49,85*,1,19,1
CCOc1ccccc1OCCCCCc1c(C)n[nH]c1C,-2,23,25,33,-4,47*
Cc1ccc(SCC(=O)Nc2ccccc2C(=O)O)cc1,-3,8,11,16,11,-1
C=CCNC(=O)/C(C#N)=C/c1cn(-c2ccccc2)nc1-c1ccc(OC)c([N+](=O)[O-])c1,-4,58*,15,29,7,13
COc1ccc(C(=O)Nc2nc3cc(OC)c(OC)cc3c(=O)[nH]2)cc1,10,99*,-8,4,5,-13
COc1ccccc1NS(=O)(=O)c1cccc(NC(=O)C2CC(=O)N(Cc3ccccc3)C2)c1 (configuration not stated),1,88*,12,-18,0,-1
O=C(Cc1ccc(Br)cc1)Nc1ncc([N+](=O)[O-])s1,·,-20,70*,12,8,1
N#CC1=C(N)N2C(=C(C#N)C1c1ccc(Br)cc1)Nc1ccccc12 (configuration not stated),-5,51*,50,6,-17,-2
O=c1nc2ccccc2c2n1CC(CN1CCN(c3ccccc3F)CC1)N2 (configuration not stated),-3,-20,9,2,7,1
O=C(O)C1CCC(N2C(=O)c3c(Cl)c(Cl)c(Cl)c(Cl)c3C2=O)CC1 (configuration not stated),·,·,·,·,-7,·

# Source: PubChem BioAssay
